Assay [1] can be described thus: NCI Yeast Anticancer Drug Screen. Data for the rad50 strain (AID 155).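 Also: 0% = growth of vehicle-only cultures of the same strain.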 To be noted: S. cerevisiae rad50 strain growth inhibition, active compounds read high. The procedure, abridged: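 Yeast carrying a defined DNA repair defect were exposed to test compounds, and growth was compared with vehicle-treated controls to give percent inhibition.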
Assay [2] in a line: NCI Yeast Anticancer Drug Screen. Data for the mec2-1 strain (AID 157). To be noted: S. cerevisiae mec2-1 strain, active compounds read high. The procedure, abridged:
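Strain: mec2-1 (DNA repair/cell cycle alteration). Compound exposure, then growth measured; inhibition expressed relative to vehicle.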

Assay [3] is described as follows: NCI Yeast Anticancer Drug Screen. Data for the sgs1 mgt1 strain (AID 161).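 Also: 0% = growth of cultures given vehicle only.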 To be noted: S. cerevisiae sgs1 mgt1 strain, active compounds read high. An outline of the steps: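 Read-out: growth inhibition vs vehicle controls. Cells: mutant yeast strain deficient in DNA damage repair.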
A short description of assay [4]: NCI Yeast Anticancer Drug Screen. Data for the cln2 rad14 strain (AID 165).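 Also: 0% = growth equal to vehicle treated cultures.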 To be noted: S. cerevisiae cln2 rad14 strain, active compounds read high. The procedure, abridged:
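Compounds are applied to the cln2 rad14 yeast strain, and growth is then compared with that of vehicle-treated cultures to give inhibition.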

The nature of assay [5]: NCI Yeast Anticancer Drug Screen. Data for the bub3 strain (AID 167). To be noted: S. cerevisiae bub3 mutant strain, active compounds read high. An outline of the steps:
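Compounds were applied to a genetically altered yeast strain carrying a cell-cycle control defect. Growth inhibition was scored against vehicle-treated controls.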

Assay [6] can be described thus: NCI Yeast Anticancer Drug Screen. Data for the mlh1 rad18 strain (AID 175). To be noted: S. cerevisiae mlh1 rad18 strain growth inhibition, active compounds read high. The procedure, abridged: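 Read-out is yeast growth inhibition, calculated against vehicle-only controls. The compound was applied to a strain engineered with DNA damage repair alterations.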
Where [7] appears, read: at 5.0 µM (retest, dose inferred, filed as 0.5).
The mark [8] stands for this setting: at 50.0 µM (retest, dose inferred, filed as 5.0).

About 79,000 compounds went through this panel and 15% of them were active in at least one assay; those are over-represented in the sample as a whole. Unmarked numbers belong to inactive results. Calls of active or inactive are those of the source. Rule as the data show it: active = growth inhibition above about 70%; inactive = the rest.

As to `C[CH2][Pb]([CH2]C)([CH2]C)[O]C(C)=O`, the growth inhibition is 33% in assay [1] (setting [7]); 48% in assay [1] (setting [8]); 84.8% (active) in assay [1] (at 50.0 µM); 43% in assay [2] (setting [7]); 40% in assay [2] (setting [8]); 76% (active) in assay [2] (at 50.0 µM). Also, the growth inhibition in assay [3] (setting [7]) was 11%; in assay [3] (setting [8]), 98% (active); in assay [3] (at 50.0 µM), 86.8% (active); in assay [4] (setting [7]), 29%; in assay [4] (setting [8]), 96% (active); in assay [4] (at 50.0 µM) it was 52.7%. The growth inhibition was 26% in assay [5] (setting [7]); 97% (active) in assay [5] (setting [8]); 82.4% (active) in assay [5] (at 50.0 µM); 35% in assay [6] (setting [7]); 59% in assay [6] (setting [8]); 77.1% (active) in assay [6] (at 50.0 µM).
Turning to `CC/C(=C/c1ccc(OC)cc1)[N+](=O)[O-]`, the growth inhibition is 80% (active) in assay [1] (setting [7]); 99% (active) in assay [1] (setting [8]); 99.2% (active) in assay [1] (at 50.0 µM); 35% in assay [2] (setting [7]); 100% (active) in assay [2] (setting [8]); 99.7% (active) in assay [2] (at 50.0 µM). Also, the growth inhibition is 46% in assay [3] (setting [7]); 99% (active) in assay [3] (setting [8]); 99.5% (active) in assay [3] (at 50.0 µM); 20% in assay [4] (setting [7]); 100% (active) in assay [4] (setting [8]); 99% (active) in assay [4] (at 50.0 µM). For the same compound, the growth inhibition was 49% in assay [5] (setting [7]); 99% (active) in assay [5] (setting [8]); 99.3% (active) in assay [5] (at 50.0 µM); 40% in assay [6] (setting [7]); 99% (active) in assay [6] (setting [8]); 99.2% (active) in assay [6] (at 50.0 µM).
Consider `CC1(C(=O)O)CCCC2(C)c3cc(O)ccc3CCC12` (configuration not stated), for which the growth inhibition was 2% in assay [1] (setting [7]); 83% (active) in assay [1] (setting [8]); 18.4% in assay [1] (at 50.0 µM); 2% in assay [2] (setting [7]); 86% (active) in assay [2] (setting [8]); 13% in assay [2] (at 50.0 µM). Further, the growth inhibition is 2% in assay [3] (setting [7]); 88% (active) in assay [3] (setting [8]); 46.4% in assay [3] (at 50.0 µM); -3% in assay [4] (setting [7]); 89% (active) in assay [4] (setting [8]); 52.4% in assay [4] (at 50.0 µM). The growth inhibition in assay [5] (setting [7]) was 5%; in assay [5] (setting [8]) it was 87% (active); in assay [5] (at 50.0 µM) it was 41.9%; in assay [6] (setting [7]) it was 3%; in assay [6] (setting [8]), 89% (active); in assay [6] (at 50.0 µM), 42.5%.
In the case of `CCCCOOC(=O)c1ccccc1C(=O)OOCCCC`, the growth inhibition in assay [1] (setting [7]) is 47%; in assay [1] (setting [8]), 99% (active); in assay [1] (at 50.0 µM) it was 99.3% (active); in assay [2] (setting [7]), 33%; in assay [2] (setting [8]) it was 100% (active); in assay [2] (at 50.0 µM), 99.5% (active). The growth inhibition in assay [3] (setting [7]) is 41%; in assay [3] (setting [8]), 100% (active); in assay [3] (at 50.0 µM), 99% (active); in assay [4] (setting [7]), 51%; in assay [4] (setting [8]), 99% (active); in assay [4] (at 50.0 µM) it was 98.7% (active). Besides, the growth inhibition in assay [5] (setting [7]) is 30%; in assay [5] (setting [8]) it was 100% (active); in assay [5] (at 50.0 µM), 99.5% (active); in assay [6] (setting [7]), 70% (active); in assay [6] (setting [8]), 99% (active); in assay [6] (at 50.0 µM) it was 98.8% (active).
Regarding `[Cl][Hg][c]1ccco1`, the growth inhibition in assay [1] (setting [7]) is 99% (active); in assay [1] (setting [8]), 99% (active); in assay [1] (at 50.0 µM) it was 99.5% (active); in assay [2] (setting [7]) it was 100% (active); in assay [2] (setting [8]), 99% (active); in assay [2] (at 50.0 µM), 99.5% (active). Besides, the growth inhibition in assay [3] (setting [7]) was 100% (active); in assay [3] (setting [8]), 100% (active); in assay [3] (at 50.0 µM), 99.7% (active); in assay [4] (setting [7]), 99% (active); in assay [4] (setting [8]), 99% (active); in assay [4] (at 50.0 µM) it was 99% (active). In addition, the growth inhibition in assay [5] (setting [7]) was 100% (active); in assay [5] (setting [8]), 100% (active); in assay [5] (at 50.0 µM), 99.4% (active); in assay [6] (setting [7]) it was 99% (active); in assay [6] (setting [8]), 99% (active); in assay [6] (at 50.0 µM) it was 99.2% (active).
For `O=c1ccc(N=Cc2ccc(N(CCCl)CCCl)cc2)ccc1O`, the growth inhibition is 94% (active) in assay [1] (setting [7]); 93% (active) in assay [1] (setting [8]); 96.2% (active) in assay [1] (at 50.0 µM); 92% (active) in assay [2] (setting [7]); 97% (active) in assay [2] (setting [8]); 65.4% in assay [2] (at 50.0 µM). The growth inhibition was 97% (active) in assay [3] (setting [7]); 98% (active) in assay [3] (setting [8]); 92% (active) in assay [3] (at 50.0 µM); 52% in assay [4] (setting [7]); 89% (active) in assay [4] (setting [8]); 35.4% in assay [4] (at 50.0 µM). Further, the growth inhibition is 95% (active) in assay [5] (setting [7]); 93% (active) in assay [5] (setting [8]); 93% (active) in assay [5] (at 50.0 µM); 98% (active) in assay [6] (setting [7]); 98% (active) in assay [6] (setting [8]); 93.8% (active) in assay [6] (at 50.0 µM).
In the case of `CCC[CH2][Sn]1([CH2]CCC)[O]C(=O)c2cccnc2[S]1`, the growth inhibition was 40% in assay [1] (setting [7]); 95% (active) in assay [1] (setting [8]); 78.4% (active) in assay [1] (at 50.0 µM); 38% in assay [2] (setting [7]); 97% (active) in assay [2] (setting [8]); 78.3% (active) in assay [2] (at 50.0 µM). Moreover, the growth inhibition in assay [3] (setting [7]) is 55%; in assay [3] (setting [8]) it was 97% (active); in assay [3] (at 50.0 µM) it was 77% (active); in assay [4] (setting [7]), 31%; in assay [4] (setting [8]) it was 94% (active); in assay [4] (at 50.0 µM) it was 62.5%. Moreover, the growth inhibition was 44% in assay [5] (setting [7]); 97% (active) in assay [5] (setting [8]); 83.5% (active) in assay [5] (at 50.0 µM); 51% in assay [6] (setting [7]); 97% (active) in assay [6] (setting [8]); 79.8% (active) in assay [6] (at 50.0 µM).
With `c1ccc(C[As](c2ccccc2)c2ccccc2)cc1`, the growth inhibition in assay [1] (setting [7]) was 99% (active); in assay [1] (setting [8]), 3%; in assay [1] (at 50.0 µM) it was 99.2% (active); in assay [2] (setting [7]), 99% (active); in assay [2] (setting [8]), 15%; in assay [2] (at 50.0 µM) it was 99.5% (active). In addition, the growth inhibition is 99% (active) in assay [3] (setting [7]); 36% in assay [3] (setting [8]); 99.5% (active) in assay [3] (at 50.0 µM); 98% (active) in assay [4] (setting [7]); -98% in assay [4] (setting [8]); 99.2% (active) in assay [4] (at 50.0 µM). In addition, the growth inhibition in assay [5] (setting [7]) is 99% (active); in assay [5] (setting [8]), 22%; in assay [5] (at 50.0 µM), 99.4% (active); in assay [6] (setting [7]), 99% (active); in assay [6] (setting [8]) it was 23%; in assay [6] (at 50.0 µM), 99.2% (active).
Consider `O=C1C=Cc2ccccc2C1=O`, for which the growth inhibition was 29% in assay [1] (setting [7]); 87% (active) in assay [1] (setting [8]); 83.6% (active) in assay [1] (at 50.0 µM); 32% in assay [2] (setting [7]); 95% (active) in assay [2] (setting [8]); 88.8% (active) in assay [2] (at 50.0 µM). Besides, the growth inhibition in assay [3] (setting [7]) was 30%; in assay [3] (setting [8]), 72% (active); in assay [3] (at 50.0 µM) it was 88.2% (active); in assay [4] (setting [7]), 18%; in assay [4] (setting [8]), 87% (active); in assay [4] (at 50.0 µM), 46.3%. For the same compound, the growth inhibition in assay [5] (setting [7]) is 36%; in assay [5] (setting [8]) it was 97% (active); in assay [5] (at 50.0 µM) it was 91.9% (active); in assay [6] (setting [7]), 31%; in assay [6] (setting [8]) it was 96% (active); in assay [6] (at 50.0 µM), 94.9% (active).

The values above are taken from PubChem BioAssay (NCI).
